Measurements published in PubChem BioAssay (NCATS).
Results filed as inconclusive are left out. Unmarked numbers belong to inactive results. Calls of active or inactive are those of the source. Calls follow the shape of the dose curve; as a rule, active = well fitted inhibition curve with a large enough effect; inconclusive = small, poorly fitted or top-dose-only effect; inactive = flat fitted curve, though single readings scatter. Where a SMILES comes first, the peptide text is derived from it. The star is where a group is joined. AMC = Cc1cc(=O)oc2cc(N*)ccc12; Cbz = O=C(OCc1ccccc1)*

The compounds below were run on KB-3-1 (assay: Cytotoxic Profiling of Annotated Libraries Using Quantitative High-Throughput Screening (AID 1296008; also: nearly all actives have a fitted effect of over 60% in size)). Details: Five cell lines viability, CellTiter-Glo ATP luminescence, 48-72 h; max response: active compounds read low.
How it was run: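 Cells exposed to compounds for 48 or 72 hr at 37 degrees Celsius. Viability read as ATP-coupled luminescence with CellTiter-Glo after 10 min at room temperature.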
% is scaled to controls: 0 for no effect and ±100 for the full control effect.

Row | Compound | outcome | max response [%]
1 | O=C(N[C@@H]1CC[C@@H](c2cccc(F)c2F)CN(CC(F)(F)F)C1=O)N1CCC(n2c(=O)[nH]c3ncccc32)CC1 | inactive | 
2 | O=c1[nH]ccc2nc(-c3ccc(CN4CCC(c5nc(-c6ccccn6)n[nH]5)CC4)cc3)c(-c3ccccc3)cc12 |  | -16.7
3 | CC1=C2C[C@H]3OC(=O)[C@H](O)[C@@]4(O)[C@@H](C)[C@@H](O)[C@H](O)C([C@@]2(C)[C@H](O)[C@@H](O)C1)[C@@]34C (some centres undefined) |  | 9.81
4 | C=CC(C)(O)CC/C=C(\C)C(=O)O[C@@H]1[C@@H](O)[C@H](OC(C)(C=C)CC/C=C(\C)C(=O)O[C@@H]2O[C@H](CO)[C@@H](O)[C@H](O)[C@H]2O)O[C@H](CO)[C@H]1OC(=O)/C(C)=C/CCC(C)(O)C=C (some centres undefined) | inactive | 
5 | CC(C)(O)C1OC1C1=CC(=O)C2(C)OC2C1O (centres undefined) | inactive | 
6 | CC1(C)CCC[C@]2(C)C1CC=C(CO)[C@H]2CC/C(=C/CO)CO (some centres undefined) |  | -0.734
7 | C[C@@]1(C(=O)O)CCC[C@@]2(C)C3=CC[C@H]4C[C@@]3(CC[C@H]12)CC4(O)CO (some centres undefined) | inactive | 
8 | Cc1c(NC(=O)N2CCOCC2)ccc2c1c1ccccc1n2C(C)C |  | 3.33
9 | CC[C@H]1OC(=O)[C@H](C)[C@@H](O[C@H]2C[C@@](C)(OC)[C@@H](O)[C@H](C)O2)C(C)[C@@H](O[C@@H]2O[C@H](C)C[C@H](N(C)C)[C@H]2O)[C@](C)(O)C[C@@H](C)CN(C)[C@H](C)[C@@H](O)[C@]1(C)O (some centres undefined) |  | -2.18
10 | CC(C)c1ccc2c(c1)C(O)CC1C(C)(CO)CCCC21C (centres undefined) |  | 9.46
11 | O=C1C[C@@]2(C(=O)N1)C(=O)N(Cc1ccc(Br)cc1F)C(=O)c1cccn12 |  | 1.61
12 | CC(=O)OC12CC(C)C(OC(=O)c3ccccc3)C1/C=C(/C)C(OC(=O)c1ccccc1)CC(=O)C(C)(C)/C=C/C(C)C2=O (centres undefined) | inactive | 
13 | COC(=O)C(CC1(O)c2ccccc2N2C(=O)C(C)(C)N(O)C21)n1cnc2ccccc2c1=O (centres undefined) |  | 0.0146
14 | C=C1[C@@H]2CC[C@@]3(C)[C@H](c4ccoc4)OC(=O)C[C@]13O[C@H]1CC(=O)C(C)(C)[C@H](C(O)C(=O)OC)[C@]12C (some centres undefined) | inactive | 
15 | COC(=O)C1=COC(O[C@@H]2O[C@H](CO)[C@@H](O)[C@H](O)[C@H]2O)/C(=C\COC(=O)/C=C/c2ccccc2)C1CC(=O)OCCc1ccc(O)cc1 (some centres undefined) | inactive | 
16 | COc1cc(C(C)=O)ccc1O[C@@H]1O[C@H](CO[C@@H]2OC[C@@H](O)[C@H](O)[C@H]2O)[C@@H](O)[C@H](O)[C@H]1O |  | 7.17
17 | CC1(C)[C@@H]2CC=C(CO[C@@H]3O[C@H](CO[C@@H]4OC[C@H](O)[C@H](O)[C@H]4O)[C@@H](O)[C@H](O)[C@H]3O)[C@H]1C2 | inactive | 

Row | Compound | outcome | max response [%]
18 | CCC(C)/C=C(C)/C=C/C(=O)C1CCC(O)C(C)(O)C1=O (centres undefined) |  | 9.09
19 | O=C(/C=C/c1ccc(O)c(O)c1)O[C@H]1[C@H](OC2CCCCC2O)O[C@H](CO)[C@@H](O)[C@@H]1O (some centres undefined) |  | -3.21
20 | C=C1CCC2C(C)(C)CC(O)CC2(C)C1CCC(C)CCOC(=O)CCC(=O)O (centres undefined) |  | -6.16
21 | O=C(O)CC(CCc1ccccc1)OC1OC(CO)C(O)C(O)C1O (centres undefined) | inactive | 
22 | CC(O)/C=C/C1(O)C(C)C(O)C(O[C@@H]2O[C@H](CO)[C@@H](O)[C@H](O)[C@H]2O)CC1(C)C (some centres undefined) |  | 0.447
23 | CC1(C)CC[C@]2(C(=O)O[C@@H]3O[C@H](CO)[C@@H](O)[C@H](O)[C@H]3O)CC[C@]3(C)C(=CCC4[C@@]5(C)C[C@@H](O)[C@H](O)[C@@](C)(CO)C5[C@H](O)C[C@]43C)C2[C@@H]1O (some centres undefined) | inactive | 
24 | CN1C(=O)N(c2cc(Cl)cc(Cl)c2)C(=O)[C@@]1(C)Cc1ccc(Br)cc1 |  | 3.14
25 | O=C(Nc1ccccc1)Nc1ccc(-c2ccc(C(=O)C3CCCC3C(=O)O)cc2)cc1 (centres undefined) | inactive | 
26 | C=C1C(O)CCC2(C)CC3(OC)OC(=O)C(C)=C3CC12 (centres undefined) |  | 3.24
27 | O=C(O)c1ccnc2cc(C(OCC3CCC(F)(F)CC3)c3ccccc3Cl)[nH]c12 (centres undefined) |  | 8.39
28 | CCCCOc1nc(N)c2c(n1)N(Cc1cccc(CN3CCCC3)c1)CC(=O)N2 |  | -3.08
29 | CC1CC=C2C1CC1(O)C(=O)CC2(C)C1(C)CO (centres undefined) | inactive | 
30 | O=C(OCC1=CC(Cl)C(O)C(OC(=O)c2ccccc2)C1O)c1ccccc1 (centres undefined) | inactive | 
31 | O=C(OC1C=C(CO)C2C(OC3OC(CO)C(O)C(O)C3O)OC=CC12O)c1ccc(O)cc1 (centres undefined) |  | 1.12
32 | CC(=O)c1ccc(O[C@@H]2O[C@H](CO[C@@H]3OC[C@@H](O)[C@H](O)[C@H]3O)[C@@H](O)[C@H](O)[C@H]2O)cc1 |  | 4.67
33 | Cc1cc(=O)oc2cc(NC(=O)[C@H](CCC(=O)O)NC(=O)[C@H](CC(C)C)NC(=O)[C@H](CC(C)C)NC(=O)OCc3ccccc3)ccc12 (Cbz-Leu-Leu-Glu-{AMC}) |  | 3.3
34 | Fc1ccccc1-c1nc2ccn(Cc3ccc(-c4ccc(C(F)(F)F)cc4C(F)(F)F)nn3)cc-2n1 |  | -0.729
